For 49 compounds, activity change, negative = inhibition results are on record in PubChem BioAssay AID1259415 (National Center for Advancing Translational Sciences (NCATS), 2018).

The structures appear in SMILES notation. The campaign covered roughly 410,000 compounds. About 18,000 (4.4%) were called active. Another 7% or so got no clear call; they are omitted. The entries come from a sample that favours actives as a whole. Unmarked numbers belong to inactive results. Cut-off read from the data, not from the text of the source: active = activity change below about -60%; inconclusive = no clear call, values can overlap the other calls; inactive = above about -39%.
% is set by controls: 0 for no effect and ±100 for the full control effect.

A short description of this assay: qHTS Assay for inhibitors of the human cytomegalovirus (HCMV). The conditions noted are these: HFF cells, HCMV-luciferase reporter, 72 h; at 57.5 µM; stronger effect = lower value. In outline:
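After 16 h attachment at 37C, HFF cells received test compound and HCMV-luciferase (1 PFU/cell); reporter luminescence read 72 h later, data normalized against buffer-only and known inhibitor Salinomycin.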
In general terms: In qHTS, concentration-response curves come from the screen itself.
With `O=C1CCCC2=C1C(c1cccs1)CC(=O)N2c1ccc(F)cc1` (centres undefined), the activity change, negative = inhibition was 18.4%.

Regarding `COc1ccc(C(=O)COC(=O)c2c(C)noc2C)cc1Cl`, the activity change, negative = inhibition is -19.5%.

In the case of `Cc1cccc(-n2ncc(C(=O)N3CCC(C)CC3)c2C2CCN(C(=O)OC(C)(C)C)CC2)c1`, the activity change, negative = inhibition was 0%.

In the case of `CCc1ccccc1NC(=O)CN(C)C(=O)COc1ccc(C)nc1[N+](=O)[O-]`, the activity change, negative = inhibition is -24.2%.

Turning to `CC1(C(=O)NS(=O)(=O)c2ccccc2)CCN1C(=O)C/C=C/c1ccccc1` (centres undefined), the activity change, negative = inhibition is 19.5%.

In the case of `O=S(=O)(c1ccc2nc(N3CCN(c4cccc(Cl)c4)CC3)ccc2c1)N1CCCCC1`, the activity change, negative = inhibition is 6.51%.

As for `COc1cccc(NC(=O)c2nn(C34CC5CC(CC(C5)C3)C4)cc2[N+](=O)[O-])c1`, the activity change, negative = inhibition was -71.1% (active).

Consider `COc1ccccc1CNC(=O)NCc1noc2ccc(C)cc12`, for which the activity change, negative = inhibition was -4.73%.

With `Cc1cc(NC(=O)CS(=O)(=O)c2cn(C)c3ccccc23)no1`, the activity change, negative = inhibition was -74.2% (active).

For `CCOC(=O)c1ccc(CN(Cc2ccccc2)S(=O)(=O)c2ccc(Cl)cc2)cc1`, the activity change, negative = inhibition was -6.46%.

Regarding `COc1ccc(NC(=O)NC(C)c2c(-n3cccc3)sc(C)c2C)cc1OC` (centres undefined), the activity change, negative = inhibition was -77.2% (active).

As to `Cc1cc(=O)c2cc(C(=O)Nc3cccc(C)c3C)ccc2[nH]1`, the activity change, negative = inhibition is -7.29%.

On to `COc1ccc(C(=O)NC2CC(C)(C)NC(C)(C)C2)cc1OC`, for which the activity change, negative = inhibition is 7.69%.

Regarding `CC1CCN(S(=O)(=O)c2ccc3c(c2)N(CC(=O)NCc2ccccc2Cl)C(=O)CO3)CC1`, the activity change, negative = inhibition is 15.7%.

Turning to `COc1ccc(S(=O)(=O)N(C)CC(=O)Nc2ccc3c(c2)OCCO3)cc1OC`, the activity change, negative = inhibition is 51.4%.

For `S=C(Nc1ccc2c(c1)OCO2)N1CCCC1`, the activity change, negative = inhibition is 17.6%.

In the case of `COc1ccc(-n2c(SCC(=O)Nc3sc4c(c3C#N)CCCC4)nnc2-c2ccc(O)cc2)cc1`, the activity change, negative = inhibition is -15.5%.

For `Cc1ccccc1NC(=O)c1c(NC(=O)c2ccccc2F)sc2c1CCC(C)C2` (centres undefined), the activity change, negative = inhibition was -1.03%.

`O=C(NC1CCC(O)CC1)c1ccccc1OCc1ccc(F)cc1` (centres undefined): the activity change, negative = inhibition was -22.6%.

Consider `Cc1ccc(NC(=O)CCNC(=O)c2ccc([N+](=O)[O-])cc2)cc1S(=O)(=O)N1CCOCC1`, for which the activity change, negative = inhibition is -102% (active).

As for `Cc1ccccc1CN1CCC(CNC(=O)c2c(C)oc3ncnc(N4CCCCC4)c23)CC1`, the activity change, negative = inhibition was -4.04%.

Take `Cn1c(SCC(=O)N2CCCc3ccccc32)ncc(C(=O)Nc2ccc(F)cc2)c1=O`: the activity change, negative = inhibition is -28.8%.

In the case of `COc1ccccc1N1CCN(C(=O)c2ccc(NC3=NC4CS(=O)(=O)CC4S3)cc2)CC1` (centres undefined), the activity change, negative = inhibition was -1.18%.

In the case of `CC(=O)c1ccc(NC(c2ccc(F)cc2)c2nnc(-c3ccccc3)o2)cc1` (centres undefined), the activity change, negative = inhibition is 16.8%.

With `CC(Oc1ccc2ccccc2c1)C(=O)NNC(=S)NC(=O)c1ccco1` (centres undefined), the activity change, negative = inhibition was -3.96%.

As to `Cc1ccccc1-c1csc(C(O)c2cccc(Cl)c2)n1` (centres undefined), the activity change, negative = inhibition is -10.3%.

Take `C=C(C)C1CC=C(C)/C(=N\NC(=O)CNc2ccccc2OC)C1` (centres undefined): the activity change, negative = inhibition was -21.5%.

Consider `COc1ccc(N2CCN(C(=S)Nc3ccc(S(N)(=O)=O)cc3)CC2)cc1`, for which the activity change, negative = inhibition was 9.64%.

Regarding `CN(Cc1ccccc1)C(=O)c1cc2c(=O)n(C)c3ccccc3c2s1`, the activity change, negative = inhibition was 2.36%.

As for `CCCOC1CCCN(C(=O)c2cc(COc3cncc(Cl)c3)on2)C1` (centres undefined), the activity change, negative = inhibition was 45.7%.

Regarding `CC(=O)Nc1ccc(NC(=O)C(C)OC(=O)c2ccccc2C(=O)c2ccc(Cl)c([N+](=O)[O-])c2)cc1` (centres undefined), the activity change, negative = inhibition was -83.7% (active).

As to `CN(C)CCNC(=O)c1ccc(Cl)c2cc3ccccc3nc12`, the activity change, negative = inhibition is -98.5% (active).

Consider `O=c1o[nH]c(-c2ccccc2)c1N=Nc1c(F)cccc1Cl`, for which the activity change, negative = inhibition was -12.9%.

With `O=C(N/N=C/c1cccnc1)c1cc2ccccc2cc1O`, the activity change, negative = inhibition is -98% (active).

Turning to `CCOC(=O)C1=C(C)NC(SC)=NC1c1ccccc1` (centres undefined), the activity change, negative = inhibition is -75.9% (active).

As to `CCN(CC)c1ccc(NC(=O)CN2CCN(c3ccccn3)CC2)cc1`, the activity change, negative = inhibition is 28.5%.

For the compound `O=C1CCC([N+](=O)[O-])C(c2ccccc2Br)N1` (centres undefined), the activity change, negative = inhibition was -6.17%.

On to `Cc1cccc(N2CCN(C(=O)c3ccc(Nc4nc5ccccc5n5nnnc45)cc3)CC2)c1C`, for which the activity change, negative = inhibition was 9.29%.

In the case of `O[C@H]1C[C@H](c2ccc(Cl)cc2)N(Cc2cccs2)C[C@@H]1n1cc(C2CC2)nn1`, the activity change, negative = inhibition was 15%.

As to `COc1ccc2c(CNCCc3ccccc3C)c(C(=O)O)n(Cc3ccccc3C)c2c1`, the activity change, negative = inhibition was -9.03%.

With `O=C(CSc1ccccc1)Nc1cccc(S(=O)(=O)N2CCCCC2)c1`, the activity change, negative = inhibition is -4.82%.

Consider `O=C(NCCCc1ccccc1)C(=O)c1c[nH]c2ccccc12`, for which the activity change, negative = inhibition is 21.3%.

For the compound `COc1ccccc1NC(=O)c1cc(C2CC2)nc2c1c(C)nn2-c1ccc(C)cc1`, the activity change, negative = inhibition is 16.5%.

With `O=C(Nc1ccc(N2CCN(C(=O)c3ccccc3)CC2)c(Cl)c1)c1cccnc1`, the activity change, negative = inhibition is -70.9% (active).

Turning to `COc1ccc(-c2nc3ccccc3s2)cc1NC(=O)COc1ccccc1C`, the activity change, negative = inhibition was 47.9%.

As to `COc1ccccc1-c1ccnc2[nH]n(-c3ccccc3)c(=O)c12`, the activity change, negative = inhibition is -8.55%.

For the compound `CCCNC(=O)c1nnc2n1CCN(C(=O)c1ccccc1OC)C2`, the activity change, negative = inhibition is -9.02%.

In the case of `Cc1ccc(C)c(N2CCN(S(=O)(=O)c3ccc4c(c3)C(C(C)C)C(=O)N4)CC2)c1` (centres undefined), the activity change, negative = inhibition was -24.7%.

Take `C#CC(C)(CC)NC(=O)Cn1nnc(-c2ccc(OCc3c(F)cccc3Cl)cc2)n1` (centres undefined): the activity change, negative = inhibition is -28.3%.
